Data on 36 compounds can be found in PubChem BioAssay.

Each structure is given as a SMILES string.

The assay deals with Inhibin beta A chain (activin A). The assay is described as follows: INHBA (activin A) binders on microarrays, primary screen, biochemical, small-molecule microarray, 635 nm fluorescence scan (AID 1107).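 Note: mouse activin A protein probed at 4.33 µg/mL on printed slides; score merges bound-protein fluorescence near 667 nm with spot signal-to-noise.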 Particulars: small-molecule microarray binding, higher = more signal.
As to `C=C1C(=O)C=C2CN(C(=O)c3ccccc3)[C@@](Cc3ccc(OC)cc3)(C(=O)OC)[C@@H]12`, the composite z-score amounted to 0.516.

The compound `COC(=O)[C@@]1(Cc2ccc(F)cc2)[C@H]2c3cc(C(=O)N(C)C)n(C)c3C[C@H]2CN1C(=O)c1ccccc1` came in with a composite z-score of 0.468.

As to `COCCCNC(=O)[C@@]1(CCS(=O)(=O)c2ccccc2)COC(c2ccc(OCCCO)cc2)=N1`, the composite z-score was determined as 0.952.

As to `CO[C@H]1O[C@H](CO)[C@@H](OC(=O)Nc2ccc3c(c2)OCO3)[C@H](OC(=O)Nc2ccccc2-c2ccccc2)[C@H]1OC(=O)Nc1ccccc1-c1ccccc1`, the composite z-score stood at 0.411.

Take `NC(=O)N1C(=O)C2C(C1=O)C1C=C(CCCO)C2C(C2CC2)N1Cc1sc2ccccc2c1Cl` (stereo unspecified): the composite z-score is 0.303.

`C=CC[C@@]1(C(=O)OC)N=C(c2ccc(OCCCO)cc2)O[C@@H]1c1ccccc1N=[N+]=[N-]` returned a composite z-score of 0.767.

Consider `C=CCC(OC(C)=O)[C@@H]1[C@@H](N(Cc2ccc(-c3ccccc3)cc2)C(=O)c2cccc3ccccc23)c2cc(OCCCO)ccc2N1C(=O)Cc1ccc(OC)cc1` (stereo partly specified), for which the composite z-score was determined as 1.37.

Regarding `CCOc1cc(C(O)C2C=CC3C(=O)N(c4ccccc4)C(=O)C3N2Nc2ccccc2F)ccc1O` (stereo unspecified), the composite z-score was 0.604.

Compound `C=CCC(OC(C)=O)[C@@H]1[C@@H](N(Cc2cc3ccccc3o2)C(=O)c2cccc3ccccc23)c2cc(OCCCO)ccc2N1C(=O)c1ccc2ccccc2n1` (stereo partly specified) registered a composite z-score of 1.1.

Compound `COc1ccc(C(O)C2C=CC3C(=O)N(C)C(=O)C3N2N(c2ccccc2)c2ccccc2)cc1` (stereo unspecified) showed a composite z-score of 1.32.

In turn, `O=C1O[C@@H](c2ccccc2)[C@@H](c2ccccc2)N2[C@@H](c3ccc(OCCO)cc3)[C@]3(C(=O)Nc4ccc(C#CC5(O)CCCCCC5)cc43)[C@@H](C(=O)Nc3nc4ccccc4s3)[C@H]12` showed a composite z-score of 0.541.

Take `COCCOC(=O)N1C(=O)[C@@]2(c3cc(C#CCCO)ccc31)[C@H](C(N)=O)[C@H]1C(=O)O[C@H](c3ccccc3)[C@H](c3ccccc3)N1[C@@H]2c1ccccc1OCCO`: the composite z-score is 0.042.

`CC1CC/C=C\[C@H]2OC34C=CCN(C(C)(C)C)C(=O)[C@H]3N(CCCO)C(=O)[C@@H]4C2C(=O)O1` (stereo partly specified) gave a composite z-score of 0.406.

`COc1ccc([Si](C)(C)[C@H]2[C@H](CC(=O)N3Cc4ccccc4C[C@H]3CO)O[C@@]3(C(=O)N(C)c4ccccc43)[C@@H]2C)cc1`: the composite z-score turned out to be 1.58.

For `Cc1ccc(S[C@]2(C(=O)NCCCN(C)C)CC(=O)N(C3Cc4ccccc4C3)[C@@H]2c2ccc(CO)cc2I)cc1`, the composite z-score was 0.794.

Consider `O=C1O[C@H](c2ccccc2)[C@H](c2ccccc2)N2[C@H]1[C@@H](C(=O)N1CCN(c3ncccn3)CC1)[C@]1(C(=O)Nc3ccc(C#CCCO)cc31)[C@H]2c1ccc(O)cc1`, for which the composite z-score is -0.0667.

On to `[N-]=[N+]=Nc1ccccc1C[C@]1(C(=O)N2CCOCC2)N=C(c2ccc(OCCCO)cc2)O[C@H]1c1ccccc1N=[N+]=[N-]`, for which the composite z-score was 1.3.

For the compound `COc1ccc(C(=O)Nc2ccc(CN3C(=O)[C@@]4(O[C@@H](CCn5cc(CCO)nn5)[C@H]([Si](C)(C)c5ccc(OC)cc5)[C@H]4C)c4ccccc43)cc2)cc1`, the composite z-score is 1.57.

As for `NC(=O)NCC#Cc1ccc2c(c1)[C@]1(C(=O)N2)[C@H](c2ccc(OCCO)cc2)N2[C@H](c3ccccc3)[C@H](c3ccccc3)OC(=O)[C@H]2[C@@H]1C(=O)NC[C@H](O)c1ccccc1`, the composite z-score came to 0.902.

As to `O=C1[C@H]2C=C(I)[C@H](C[C@@H]2c2ccccc2)[C@@]12CO2`, the composite z-score turned out to be 1.15.

The compound `CC(C)NC(=O)[C@@H]1c2ccccc2C(=O)N(Cc2ccc(OC(F)(F)F)cc2)[C@H]1c1ccc(CO)cc1` gave a composite z-score of 0.237.

Consider `COc1ccc([Si](C)(C)[C@H]2[C@H](CC(=O)N3Cc4ccccc4C[C@H]3CO)O[C@@]3(C(=O)N(c4ccccc4)c4ccccc43)[C@@H]2C)cc1`, for which the composite z-score was 1.47.

Compound `CC(C)(C)N1CC=CC23O[C@@H]4/C=C\CCCOC(=O)C4[C@H]2C(=O)N(CCCO)[C@@H]3C1=O` (stereo partly specified) yielded a composite z-score of 0.076.

Take `O=C1C2C=CC(C(O)c3ccc([N+](=O)[O-])cc3)N(Nc3ccccc3F)C2C(=O)N1c1ccccc1` (stereo unspecified): the composite z-score was determined as 0.941.

`COc1ccccc1CN1C(=O)c2ccccc2[C@](Cc2ccccc2I)(C(=O)NCC(C)C)[C@@H]1c1ccc(CO)cc1` came in with a composite z-score of -0.316.

As for `C=C(CCCC)/C(=C/C[C@H](OC(=O)c1ccncc1)c1ccc(OCCO)cc1)c1cnc2ccccc2c1`, the composite z-score amounted to 1.36.

The compound `CCCC[C@H]1C[C@@H]1[C@@H]1N(C(C)=O)[C@H](c2cccc(OC)c2)CC12CC2` showed a composite z-score of 0.596.

`O=C1O[C@H](Cc2ccccc2)[C@@H]2[C@H]3C=CCCC=C3CN2[C@H]1Cc1ccc(O)cc1` had a composite z-score of 0.991.

Consider `COCCOC(=O)N1C(=O)[C@@]2(c3cc(C#CCC(C(=O)OC)C(=O)OC)ccc31)[C@H](C(=O)Nc1nc3ccccc3s1)[C@H]1C(=O)O[C@H](c3ccccc3)[C@H](c3ccccc3)N1[C@@H]2c1ccc(OCCO)cc1`, for which the composite z-score is 0.286.

With `CCCCCCc1nc(Cc2cc(OC)c(OC)c(OC)c2)cc2c1[Si](C(C)C)(C(C)C)O[C@H]2c1ccccc1`, the composite z-score stood at 0.882.

With `COC(=O)c1cccc([C@H]2OC(=CC(=O)OC(C)C)C[C@@H](c3cccc(C(=O)OC)c3)O2)c1`, the composite z-score came out at 0.463.

On to `C=CC[C@]1(C(=O)NCC(O)CO)COC(c2ccc(OCCCO)cc2)=N1` (stereo partly specified), for which the composite z-score was 1.12.

Consider `COC(=O)[C@@]1(Cc2ccccc2)[C@H]2c3cc(C(=O)N(C)C)n(Cc4ccc(C(F)(F)F)nc4)c3C[C@H]2CN1C(=O)c1ccccc1`, for which the composite z-score stood at 0.822.

Take `CCCNC(=O)[C@@]1(c2ccc([N+](=O)[O-])cc2)CC(=O)N(C(C)C)[C@@H]1c1ccc(CO)cc1`: the composite z-score is -0.251.

`C[C@@H]1NC(=O)C([C@@H](C)OCc2ccccc2)NC(=O)[C@@]23C(=O)N[C@@H](Cc4ccccc4)C2[C@H](C)[C@@]2(C)O[C@H]2C3/C=C/C/C=C\CNC1=O` (stereo partly specified) gave a composite z-score of 1.44.

Take `CCOC(=O)C1=C[C@@H](C(C)(C)C)N(S(=O)(=O)c2ccc(C)cc2)[C@H]1c1ccc(C#N)cc1`: the composite z-score came out at 0.712.
